A number with no mark means an inactive call.
Assays:
Assay in all cases: log2 ratio of Biotin-Ahx-Ub-VS probe labelling (fragment/DMSO); higher = less target engagement (more negative = stronger competition), active = hit call of the paper (q ≤ 0.05, log2 ratio ≤ -1)
Details in all cases: compound concentration: 200 uM; treatment time: 3 h
ALG13 = biological target: T1, ALG13 (UniProt Q9NP73)
T1 sequence (whole entry): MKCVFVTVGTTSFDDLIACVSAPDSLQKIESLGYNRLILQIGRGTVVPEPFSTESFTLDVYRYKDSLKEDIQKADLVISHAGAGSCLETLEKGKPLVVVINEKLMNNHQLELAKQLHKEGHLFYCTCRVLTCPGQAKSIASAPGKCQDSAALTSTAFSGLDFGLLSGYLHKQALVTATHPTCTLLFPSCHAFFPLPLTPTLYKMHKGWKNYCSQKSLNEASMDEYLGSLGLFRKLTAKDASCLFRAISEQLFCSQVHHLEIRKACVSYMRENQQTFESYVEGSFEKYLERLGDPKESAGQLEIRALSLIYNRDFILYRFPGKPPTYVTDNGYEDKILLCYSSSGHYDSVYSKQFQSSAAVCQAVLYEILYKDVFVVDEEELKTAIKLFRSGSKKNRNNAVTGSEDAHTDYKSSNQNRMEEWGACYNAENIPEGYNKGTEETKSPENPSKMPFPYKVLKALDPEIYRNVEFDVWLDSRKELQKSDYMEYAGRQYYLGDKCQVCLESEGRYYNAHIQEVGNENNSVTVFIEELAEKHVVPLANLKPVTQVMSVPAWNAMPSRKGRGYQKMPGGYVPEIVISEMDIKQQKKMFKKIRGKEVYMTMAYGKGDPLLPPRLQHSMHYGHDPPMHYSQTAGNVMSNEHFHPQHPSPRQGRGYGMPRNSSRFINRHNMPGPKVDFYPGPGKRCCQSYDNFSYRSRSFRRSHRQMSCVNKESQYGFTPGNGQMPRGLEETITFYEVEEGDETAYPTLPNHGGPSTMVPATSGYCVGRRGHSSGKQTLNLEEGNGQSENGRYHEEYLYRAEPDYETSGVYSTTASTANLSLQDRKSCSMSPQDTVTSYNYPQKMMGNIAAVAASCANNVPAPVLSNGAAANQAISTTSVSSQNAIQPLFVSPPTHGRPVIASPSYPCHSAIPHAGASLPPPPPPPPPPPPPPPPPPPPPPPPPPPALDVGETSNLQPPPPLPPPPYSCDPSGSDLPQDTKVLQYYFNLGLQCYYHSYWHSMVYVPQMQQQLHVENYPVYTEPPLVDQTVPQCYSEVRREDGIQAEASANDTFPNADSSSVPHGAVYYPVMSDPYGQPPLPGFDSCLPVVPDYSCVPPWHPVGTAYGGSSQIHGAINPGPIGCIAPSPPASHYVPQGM
How it was run: (§1)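 In triplicate, 495 µg of HEK293T lysate per sample was incubated with fragment at 200 µM or vehicle for 3 h. Biotin-Ahx-Ub-VS was then added to 0.5 µM final for 1 h, and labelled DUBs were captured with NeutrAvidin, digested with LysC and trypsin, and measured by diaPASEF LC-MS/MS. Data are average log2 fragment/vehicle ratios by unpaired t-test from global-median-normalised Spectronaut label-free quantities, restricted to proteins with ≥2 unique peptides.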

ATXN3 = ATXN3 (UniProt P54252)
How it was run: as §1

BAP1 = biological target: T2, BAP1 (UniProt Q92560)
T2 sequence (whole entry): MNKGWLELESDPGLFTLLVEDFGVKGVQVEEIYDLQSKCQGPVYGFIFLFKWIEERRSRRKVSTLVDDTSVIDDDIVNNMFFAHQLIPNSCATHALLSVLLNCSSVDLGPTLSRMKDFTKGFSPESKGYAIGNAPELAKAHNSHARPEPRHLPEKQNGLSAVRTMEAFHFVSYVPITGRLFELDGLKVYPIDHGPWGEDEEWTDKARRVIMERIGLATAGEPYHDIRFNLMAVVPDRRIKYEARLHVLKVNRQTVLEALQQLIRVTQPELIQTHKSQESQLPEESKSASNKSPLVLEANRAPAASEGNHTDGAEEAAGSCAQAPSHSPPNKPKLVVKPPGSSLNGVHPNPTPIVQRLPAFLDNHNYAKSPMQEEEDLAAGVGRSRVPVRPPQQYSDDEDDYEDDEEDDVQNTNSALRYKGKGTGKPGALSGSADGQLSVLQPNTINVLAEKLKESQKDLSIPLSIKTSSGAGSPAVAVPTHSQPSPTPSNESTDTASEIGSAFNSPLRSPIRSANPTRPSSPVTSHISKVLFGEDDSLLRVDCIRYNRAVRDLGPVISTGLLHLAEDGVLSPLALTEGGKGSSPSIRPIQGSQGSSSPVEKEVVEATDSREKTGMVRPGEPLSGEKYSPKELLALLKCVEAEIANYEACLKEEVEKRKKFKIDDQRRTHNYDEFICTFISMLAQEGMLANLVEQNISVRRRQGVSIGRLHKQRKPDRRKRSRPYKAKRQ
How it was run: as §1

EIF3F = EIF3F (UniProt O00303)
How it was run: as §1

EIF3H = EIF3H (UniProt O15372)
How it was run: as §1

FAM105A = biological target: T3, FAM105A (UniProt Q9NUU6)
T3 sequence (whole entry): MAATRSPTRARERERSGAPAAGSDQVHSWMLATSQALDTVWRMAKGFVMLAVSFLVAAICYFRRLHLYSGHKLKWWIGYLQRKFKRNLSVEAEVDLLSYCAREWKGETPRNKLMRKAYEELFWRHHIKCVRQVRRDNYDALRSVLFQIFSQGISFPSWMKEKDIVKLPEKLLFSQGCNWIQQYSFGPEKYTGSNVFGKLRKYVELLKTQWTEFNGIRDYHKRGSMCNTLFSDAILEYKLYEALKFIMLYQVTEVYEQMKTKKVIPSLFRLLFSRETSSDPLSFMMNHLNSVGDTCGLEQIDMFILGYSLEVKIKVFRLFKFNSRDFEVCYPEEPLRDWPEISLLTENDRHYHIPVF
How it was run: as §1

OTUB1 = OTUB1 (UniProt Q96FW1)
How it was run: as §1

OTUD4 = biological target: T4, OTUD4 (UniProt Q01804)
T4 sequence (whole entry): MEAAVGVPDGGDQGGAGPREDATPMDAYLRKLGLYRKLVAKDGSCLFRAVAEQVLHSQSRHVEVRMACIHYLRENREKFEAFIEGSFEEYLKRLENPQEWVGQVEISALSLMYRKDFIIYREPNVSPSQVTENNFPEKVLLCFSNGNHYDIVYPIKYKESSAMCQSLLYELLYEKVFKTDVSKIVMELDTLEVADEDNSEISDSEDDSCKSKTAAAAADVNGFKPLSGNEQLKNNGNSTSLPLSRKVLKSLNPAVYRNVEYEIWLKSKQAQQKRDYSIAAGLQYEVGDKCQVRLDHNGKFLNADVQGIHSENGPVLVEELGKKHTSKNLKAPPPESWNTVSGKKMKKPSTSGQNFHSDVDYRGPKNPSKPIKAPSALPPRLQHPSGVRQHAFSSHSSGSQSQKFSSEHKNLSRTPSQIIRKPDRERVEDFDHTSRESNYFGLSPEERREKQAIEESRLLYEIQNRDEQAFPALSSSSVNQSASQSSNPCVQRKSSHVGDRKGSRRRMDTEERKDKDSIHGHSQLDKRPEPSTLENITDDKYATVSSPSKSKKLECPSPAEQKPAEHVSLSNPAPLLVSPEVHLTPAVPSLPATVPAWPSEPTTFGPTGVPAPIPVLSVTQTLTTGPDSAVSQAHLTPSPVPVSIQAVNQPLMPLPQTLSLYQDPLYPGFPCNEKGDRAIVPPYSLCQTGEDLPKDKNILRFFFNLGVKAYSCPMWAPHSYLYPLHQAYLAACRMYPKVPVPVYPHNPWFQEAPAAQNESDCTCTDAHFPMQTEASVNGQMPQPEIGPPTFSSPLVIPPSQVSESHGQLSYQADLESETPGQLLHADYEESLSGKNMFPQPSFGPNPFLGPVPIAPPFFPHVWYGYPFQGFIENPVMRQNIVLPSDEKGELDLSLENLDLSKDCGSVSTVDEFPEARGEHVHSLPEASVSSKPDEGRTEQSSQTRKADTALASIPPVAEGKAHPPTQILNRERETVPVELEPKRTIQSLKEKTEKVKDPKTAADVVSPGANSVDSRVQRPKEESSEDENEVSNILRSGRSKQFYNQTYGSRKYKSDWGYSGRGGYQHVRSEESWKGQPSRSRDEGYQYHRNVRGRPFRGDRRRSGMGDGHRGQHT
How it was run: as §1

OTUD5 = biological target: T5, OTUD5 (UniProt Q96G74)
T5 sequence (whole entry): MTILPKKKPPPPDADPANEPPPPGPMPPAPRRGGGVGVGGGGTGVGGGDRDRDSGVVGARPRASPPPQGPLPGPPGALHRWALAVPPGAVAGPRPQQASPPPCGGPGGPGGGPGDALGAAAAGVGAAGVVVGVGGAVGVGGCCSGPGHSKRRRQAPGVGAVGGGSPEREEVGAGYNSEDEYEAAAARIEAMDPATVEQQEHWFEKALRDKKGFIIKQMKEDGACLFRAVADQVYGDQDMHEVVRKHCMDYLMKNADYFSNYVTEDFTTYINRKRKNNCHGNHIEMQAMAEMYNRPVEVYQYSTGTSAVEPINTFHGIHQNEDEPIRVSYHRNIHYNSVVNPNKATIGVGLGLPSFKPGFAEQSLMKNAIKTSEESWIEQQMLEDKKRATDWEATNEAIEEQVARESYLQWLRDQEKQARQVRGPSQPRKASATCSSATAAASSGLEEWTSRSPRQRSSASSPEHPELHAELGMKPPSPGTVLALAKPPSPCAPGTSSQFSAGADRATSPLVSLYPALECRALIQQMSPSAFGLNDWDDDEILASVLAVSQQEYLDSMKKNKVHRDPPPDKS
How it was run: as §1

Sequence of EIF3H (O15372 whole entry): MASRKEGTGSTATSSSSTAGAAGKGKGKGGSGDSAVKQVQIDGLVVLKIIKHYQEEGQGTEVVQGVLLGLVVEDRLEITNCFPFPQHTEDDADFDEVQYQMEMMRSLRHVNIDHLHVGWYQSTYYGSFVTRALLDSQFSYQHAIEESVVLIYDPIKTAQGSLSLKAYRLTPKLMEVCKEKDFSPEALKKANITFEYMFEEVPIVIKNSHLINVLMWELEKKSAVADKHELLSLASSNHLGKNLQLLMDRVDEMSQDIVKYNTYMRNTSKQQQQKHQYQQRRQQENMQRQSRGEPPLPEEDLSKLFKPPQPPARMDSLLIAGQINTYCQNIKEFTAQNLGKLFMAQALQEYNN
Sequence of OTUB1 (Q96FW1 whole entry): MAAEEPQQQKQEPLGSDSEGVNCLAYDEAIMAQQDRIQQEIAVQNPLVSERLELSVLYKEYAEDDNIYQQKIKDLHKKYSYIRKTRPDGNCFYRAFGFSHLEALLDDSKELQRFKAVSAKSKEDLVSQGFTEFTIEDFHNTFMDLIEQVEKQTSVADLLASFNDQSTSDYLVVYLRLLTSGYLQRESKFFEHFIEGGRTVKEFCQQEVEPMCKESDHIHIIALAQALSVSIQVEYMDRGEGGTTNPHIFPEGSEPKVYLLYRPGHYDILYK
Sequence of EIF3F (O00303 whole entry): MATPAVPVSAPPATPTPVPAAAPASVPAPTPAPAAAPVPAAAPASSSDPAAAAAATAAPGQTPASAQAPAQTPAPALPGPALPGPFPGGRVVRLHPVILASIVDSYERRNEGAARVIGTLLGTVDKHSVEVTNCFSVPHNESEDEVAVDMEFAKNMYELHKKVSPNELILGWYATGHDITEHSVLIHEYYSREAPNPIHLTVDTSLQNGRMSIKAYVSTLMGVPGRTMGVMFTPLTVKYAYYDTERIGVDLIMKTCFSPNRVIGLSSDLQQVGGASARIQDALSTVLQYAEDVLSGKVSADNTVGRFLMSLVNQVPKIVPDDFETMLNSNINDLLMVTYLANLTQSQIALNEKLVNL
Sequence of ATXN3 (P54252 whole entry): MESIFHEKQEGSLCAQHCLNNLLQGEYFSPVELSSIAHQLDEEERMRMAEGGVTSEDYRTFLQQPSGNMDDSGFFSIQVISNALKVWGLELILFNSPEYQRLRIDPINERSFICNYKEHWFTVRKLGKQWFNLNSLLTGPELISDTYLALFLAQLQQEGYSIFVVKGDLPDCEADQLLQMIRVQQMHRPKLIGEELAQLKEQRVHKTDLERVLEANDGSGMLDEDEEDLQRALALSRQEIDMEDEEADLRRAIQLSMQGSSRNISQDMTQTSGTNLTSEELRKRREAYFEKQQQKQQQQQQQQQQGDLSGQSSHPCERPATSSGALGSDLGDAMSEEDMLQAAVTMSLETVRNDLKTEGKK

## COc1ccc(CN(C)C(=O)CCl)cc1
ALG13
  log2 ratio of Biotin-Ahx-Ub-VS probe labelling: -0.466
ATXN3
  log2 ratio of Biotin-Ahx-Ub-VS probe labelling: -0.667
BAP1
  log2 ratio of Biotin-Ahx-Ub-VS probe labelling: -1.65 (active)
EIF3F
  log2 ratio of Biotin-Ahx-Ub-VS probe labelling: -0.171
EIF3H
  log2 ratio of Biotin-Ahx-Ub-VS probe labelling: 0.0709
FAM105A
  log2 ratio of Biotin-Ahx-Ub-VS probe labelling: 0.32
OTUB1
  log2 ratio of Biotin-Ahx-Ub-VS probe labelling: -0.0239
OTUD4
  log2 ratio of Biotin-Ahx-Ub-VS probe labelling: -0.413
OTUD5
  log2 ratio of Biotin-Ahx-Ub-VS probe labelling: -0.536
